# Laboratory results as given in PubChem BioAssay AID1159580 (chemical genetic matrix, 2015).
# Among all 5,500 compounds or so, about 2,000 (36%) were called active. Another 18% or so got no clear call; they are omitted. This is one part of the list. A number with no mark means an inactive call. Cut-off read from the data, not from the text of the source: active = normalized growth mostly below about 0.91 (no sharp cut-off); inconclusive = no clear call, values can overlap the other calls; inactive = mostly above about 0.92.
# Experiment: chemical genetic growth profiling, strain panel (AID 1159580);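 note: tested at 20 µM; growth read once vehicle control cultures reached saturation at 30 °C; 1 = growth at the plate median or of vehicle wells; lower values mean less growth of the strain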
# Conditions: S. cerevisiae deletion strains, growth OD
structure (smiles),measurement,setting,value
CCCCCCCCCCCCCCCC(=O)OC1C(SC)OC(C(NC(=O)C2CC(CCC)CN2C)C(C)Cl)C(O)C1O (centres undefined),normalized growth,"locus YAL021C, strain ccr4, active compounds read low",0.958
same,normalized growth,"locus YAL026C, strain drs2, active compounds read low",0.976
same,normalized growth,"locus YAL030W, strain snc1, active compounds read low",0.989
same,normalized growth,"locus YBL061C, strain skt5, active compounds read low",0.963
same,normalized growth,"locus YBR009C, strain hhf1, active compounds read low",0.977
same,normalized growth,"locus YBR023C, strain chs3, active compounds read low",0.984
same,normalized growth,"locus YBR171W, strain sec66, active compounds read low",0.961
same,normalized growth,"locus YBR231C, strain swc5, active compounds read low",0.979
same,normalized growth,"locus YBR279W, strain paf1, active compounds read low",0.981
same,normalized growth,"locus YCL011C, strain gbp2, active compounds read low",0.978
same,normalized growth,"locus YCL016C, strain dcc1, active compounds read low",0.982
same,normalized growth,"locus YCL061C, strain MRC1, active compounds read low",0.98
same,normalized growth,"locus YCL069W, strain vba3, active compounds read low",0.985
same,normalized growth,"locus YCR088W, strain abp1, active compounds read low",0.972
same,normalized growth,"locus YDL005C, strain med2, active compounds read low",0.968
same,normalized growth,"locus YDL040C, strain nat1, active compounds read low",0.979
same,normalized growth,"locus YDR001C, strain nth1, active compounds read low",0.974
same,normalized growth,"locus YDR069C, strain doa4, active compounds read low",0.975
same,normalized growth,"locus YDR137W, strain rgp1, active compounds read low",1
same,normalized growth,"locus YDR159W, strain sac3, active compounds read low",0.958
same,normalized growth,"locus YDR195W, strain ref2",0.964
same,normalized growth,"locus YDR297W, strain sur2, active compounds read low",0.976
same,normalized growth,"locus YDR334W, strain swr1, active compounds read low",0.973
same,normalized growth,"locus YDR335W, strain msn5, active compounds read low",0.978
same,normalized growth,"locus YDR392W, strain spt3, active compounds read low",0.96
same,normalized growth,"locus YEL003W, strain gim4, active compounds read low",0.98
same,normalized growth,"locus YEL037C, strain rad23, active compounds read low",0.979
same,normalized growth,"locus YEL061C, strain CIN8 (second series), active compounds read low",0.985
same,normalized growth,"locus YER015W, strain faa2, active compounds read low",0.972
same,normalized growth,"locus YER016W, strain bim1, active compounds read low",0.976
same,normalized growth,"locus YER111C, strain swi4, active compounds read low",0.964
same,normalized growth,"locus YER155C, strain BEM2 (second series), active compounds read low",0.968
same,normalized growth,"locus YFR010W, strain ubp6, active compounds read low",0.961
same,normalized growth,"locus YGL167C, strain pmr1, active compounds read low",0.972
same,normalized growth,"locus YGL173C, strain kem1, active compounds read low",0.975
same,normalized growth,"locus YGL227W, strain vid30, active compounds read low",0.963
same,normalized growth,"locus YGL240W, strain doc1, active compounds read low",0.983
same,normalized growth,"locus YGL253W, strain hxk2, active compounds read low",0.978
same,normalized growth,"locus YHR013C, strain ard1, active compounds read low",0.98
same,normalized growth,"locus YHR027C, strain rpn1, active compounds read low",0.985
same,normalized growth,"locus YHR142W, strain chs7, active compounds read low",0.97
same,normalized growth,"locus YJL092W, strain hpr5, active compounds read low",0.967
same,normalized growth,"locus YJL095W, strain BCK1 (second series), active compounds read low",0.99
same,normalized growth,"locus YJL115W, strain asf1, active compounds read low",0.974
same,normalized growth,"locus YJL129C, strain trk1, active compounds read low",0.983
same,normalized growth,"locus YJL154C, strain vps35, active compounds read low",0.963
same,normalized growth,"locus YJL164C, strain tpk1, active compounds read low",0.986
same,normalized growth,"locus YJL166W, strain qcr8, active compounds read low",0.988
same,normalized growth,"locus YJL187C, strain SWE1, active compounds read low",0.982
same,normalized growth,"locus YKL160W, strain elf1, active compounds read low",0.988
same,normalized growth,"locus YKR026C, strain gcn3, active compounds read low",0.973
same,normalized growth,"locus YKR091W, strain srl3, active compounds read low",0.985
same,normalized growth,"locus YLL001W, strain dnm1, active compounds read low",0.99
same,normalized growth,"locus YLL026W, active compounds read low",0.974
same,normalized growth,"locus YLL041C, strain sdh2, active compounds read low",0.978
same,normalized growth,"locus YLR027C, strain aat2, active compounds read low",0.976
same,normalized growth,"locus YLR221C, strain rsa3, active compounds read low",0.976
same,normalized growth,"locus YLR258W, strain gsy2, active compounds read low",0.984
same,normalized growth,"locus YLR262C, strain YPT6 (second series), active compounds read low",1.02
same,normalized growth,"locus YLR320W, strain mms22, active compounds read low",0.964
same,normalized growth,"locus YLR342W, strain FKS1, active compounds read low",0.966
same,normalized growth,"locus YLR357W, strain rsc2, active compounds read low",0.95
same,normalized growth,"locus YLR370C, strain arc18, active compounds read low",0.977
same,normalized growth,"locus YLR384C, strain iki3, active compounds read low",0.955
same,normalized growth,"locus YML120C, strain ndi1, active compounds read low",0.989
same,normalized growth,"locus YMR058W, strain fet3, active compounds read low",0.977
same,normalized growth,"locus YMR125W, strain sto1, active compounds read low",0.971
same,normalized growth,"locus YMR129W, active compounds read low",0.977
same,normalized growth,"locus YMR205C, strain PFK2, active compounds read low",0.972
same,normalized growth,"locus YMR231W, strain pep5, active compounds read low",0.959
same,normalized growth,"locus YNL071W, strain lat1, active compounds read low",0.993
same,normalized growth,"locus YNL209W, strain ssb2, active compounds read low",0.985
same,normalized growth,"locus YNL248C, strain rpa49, active compounds read low",0.979
same,normalized growth,"locus YNL322C, strain KRE1 (second series), active compounds read low",0.969
same,normalized growth,"locus YNR049C, strain mso1, active compounds read low",0.972
same,normalized growth,"locus YOR001W, strain rrp6, active compounds read low",0.981
same,normalized growth,"locus YOR070C, strain gyp1, active compounds read low",0.972
same,normalized growth,"locus YOR080W, strain dia2, active compounds read low",0.98
same,normalized growth,"locus YOR083W, strain WHI5, active compounds read low",0.988
same,normalized growth,"locus YOR106W, strain vam3, active compounds read low",0.973
same,normalized growth,"locus YOR265W, strain rbl2, active compounds read low",0.986
same,normalized growth,"locus YOR270C, strain vph1, active compounds read low",0.998
same,normalized growth,"locus YOR290C, strain snf2, active compounds read low",0.974
same,normalized growth,"locus YPL051W, strain arl3, active compounds read low",0.972
same,normalized growth,"locus YPL078C, strain atp4, active compounds read low",0.976
same,normalized growth,"locus YPL106C, strain sse1, active compounds read low",0.979
same,normalized growth,"locus YPL240C, strain hsp82, active compounds read low",0.976
CCNC(=O)[C@H]1O[C@@H](n2cnc3c(N)ncnc32)C(O)[C@H]1O (some centres undefined),normalized growth,"locus YAL013W, strain DEP1, active compounds read low",1
same,normalized growth,"locus YAL040C, strain CLN3, active compounds read low",1.02
same,normalized growth,"locus YCL061C, strain MRC1 (second series), active compounds read low",1
same,normalized growth,"locus YDR150W, strain NUM1, active compounds read low",1
same,normalized growth,"locus YDR363W, strain ESC2, active compounds read low",1.03
same,normalized growth,"locus YER002W, strain NOP16, active compounds read low",1.01
same,normalized growth,"locus YJR075W, strain HOC1, active compounds read low",1
same,normalized growth,"locus YNL175C, strain NOP13, active compounds read low",1
same,normalized growth,"locus YNL197C, strain WHI3, active compounds read low",1.01
same,normalized growth,"locus YNL224C, strain SQS1, active compounds read low",0.992
same,normalized growth,"locus YOR083W, strain WHI5 (second series), active compounds read low",1.04
Cc1nc(-c2ccc(S(=O)(=O)Nc3ccc(Br)cc3Cl)s2)cs1,normalized growth,"locus YAR019C, strain CDC15, active compounds read low",0.936
same,normalized growth,"locus YBL105C, strain PKC1, active compounds read low",0.946
same,normalized growth,"locus YBR135W, strain CKS1, active compounds read low",0.953
same,normalized growth,"locus YBR136W, strain MEC1, active compounds read low",0.942
same,normalized growth,"locus YBR160W, strain CDC28, active compounds read low",0.959
same,normalized growth,"locus YDL017W, strain CDC7, active compounds read low",0.942
same,normalized growth,"locus YDL028C, strain MPS1, active compounds read low",0.957
same,normalized growth,"locus YDL101C, strain DUN1, active compounds read low",0.956
same,normalized growth,"locus YDL108W, strain KIN28, active compounds read low",0.961
same,normalized growth,"locus YDL132W, strain cdc53, active compounds read low",0.951
same,normalized growth,"locus YDL214C, strain PRR2, active compounds read low",0.888
same,normalized growth,"locus YDR052C, strain DBF4, active compounds read low",0.941
same,normalized growth,"locus YDR054C, strain cdc34, active compounds read low",0.928
same,normalized growth,"locus YDR226W, strain ADK1, active compounds read low",0.943
same,normalized growth,"locus YDR477W, strain SNF1, active compounds read low",0.858
same,normalized growth,"locus YER123W, strain YCK3, active compounds read low",0.904
same,normalized growth,"locus YER133W, strain GLC7, active compounds read low",0.867
same,normalized growth,"locus YFL009W, strain cdc4, active compounds read low",0.957
same,normalized growth,"locus YFL029C, strain CAK1, active compounds read low",0.953
same,normalized growth,"locus YFR003C, strain YPI1, active compounds read low",0.949
same,normalized growth,"locus YFR019W, strain FAB1, active compounds read low",0.923
same,normalized growth,"locus YFR028C, strain CDC14, active compounds read low",0.952
same,normalized growth,"locus YGR040W, strain KSS1, active compounds read low",0.868
same,normalized growth,"locus YGR052W, strain FMP48, active compounds read low",0.866
same,normalized growth,"locus YGR092W, strain DBF2, active compounds read low",0.877
same,normalized growth,"locus YHR030C, strain SLT2, active compounds read low",0.575 (active)
same,normalized growth,"locus YHR079C, strain IRE1, active compounds read low",0.778
same,normalized growth,"locus YHR082C, strain KSP1, active compounds read low",0.943
same,normalized growth,"locus YHR205W, strain SCH9, active compounds read low",0.944
same,normalized growth,"locus YIL147C, strain SLN1, active compounds read low",0.957
same,normalized growth,"locus YJL095W, strain BCK1, active compounds read low",0.84
same,normalized growth,"locus YJL128C, strain PBS2, active compounds read low",0.89
same,normalized growth,"locus YJL157C, strain FAR1, active compounds read low",0.893
same,normalized growth,"locus YJR016C, strain ILV3, active compounds read low",0.94
same,normalized growth,"locus YJR066W, strain TOR1 (second series), active compounds read low",0.882
same,normalized growth,"locus YJR066W, strain TOR1, active compounds read low",0.93
same,normalized growth,"locus YKL048C, strain ELM1, active compounds read low",0.919
same,normalized growth,"locus YKL067W, strain YNK1, active compounds read low",0.883
same,normalized growth,"locus YKL101W, strain HSL1, active compounds read low",0.864
same,normalized growth,"locus YKL193C, strain SDS22, active compounds read low",0.942
same,normalized growth,"locus YKL203C, strain TOR2, active compounds read low",0.893
same,normalized growth,"locus YLR113W, strain HOG1, active compounds read low",0.635 (active)
same,normalized growth,"locus YLR133W, strain CKI1, active compounds read low",0.888
same,normalized growth,"locus YLR403W, strain SFP1, active compounds read low",0.863
same,normalized growth,"locus YML070W, strain DAK1, active compounds read low",0.856
same,normalized growth,"locus YMR001C, strain CDC5, active compounds read low",0.946
same,normalized growth,"locus YMR205C, strain PFK2 (second series), active compounds read low",0.907
same,normalized growth,"locus YMR277W, strain FCP1, active compounds read low",0.94
same,normalized growth,"locus YNL006W, strain LST8, active compounds read low",0.937
same,normalized growth,"locus YNL020C, strain ARK1, active compounds read low",0.884
same,normalized growth,"locus YNL161W, strain CBK1, active compounds read low",0.946
same,normalized growth,"locus YNL183C, strain NPR1, active compounds read low",0.901
same,normalized growth,"locus YNL207W, strain RIO2, active compounds read low",0.925
same,normalized growth,"locus YNL222W, strain SSU72, active compounds read low",0.952
same,normalized growth,"locus YNL307C, strain MCK1 (second series), active compounds read low",0.891
same,normalized growth,"locus YOL078W, strain AVO1, active compounds read low",0.952
same,normalized growth,"locus YOL136C, strain PFK27, active compounds read low",0.852
same,normalized growth,"locus YOR061W, strain CKA2, active compounds read low",0.859
same,normalized growth,"locus YOR119C, strain RIO1, active compounds read low",0.938
same,normalized growth,"locus YOR231W, strain MKK1, active compounds read low",0.79
same,normalized growth,"locus YOR329C, strain SCD5, active compounds read low",0.946
same,normalized growth,"locus YPL031C, strain PHO85, active compounds read low",0.862
same,normalized growth,"locus YPL153C, strain RAD53, active compounds read low",0.893
same,normalized growth,"locus YPL204W, strain HRR25, active compounds read low",0.846
same,normalized growth,"locus YPL209C, strain IPL1, active compounds read low",0.942
same,normalized growth,"locus YPL256C, strain CLN2, active compounds read low",0.672 (active)
same,normalized growth,"locus YPR025C, strain CCL1, active compounds read low",0.953
same,normalized growth,"locus YPR106W, strain ISR1, active compounds read low",0.943
same,normalized growth,"locus YPR111W, strain DBF20, active compounds read low",0.926
same,normalized growth,"strain NNK1, active compounds read low",0.926
same,normalized growth,"strain TSCII, active compounds read low",0.937
